In PMC4336329 (PLoS ONE, 2015):
The whole screen tested about 310,000 compounds, of which about 14,000 (4.5%) showed an effect of 50% or more. The effect is printed as a negative number. Shown is part of a subset that was picked to be rich in strong results.

Target: human ether-à-go-go-related gene (hERG) potassium channel (human, UniProt Q12809)
Test: primary screen, population patch clamp on CHO cells stably expressing hERG; higher = less effect of the substance
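Further: peak tail current of the secondary pulse compared with the same well before compound.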

Chain of human ether-à-go-go-related gene (hERG) potassium channel (Q12809 whole entry, looked up): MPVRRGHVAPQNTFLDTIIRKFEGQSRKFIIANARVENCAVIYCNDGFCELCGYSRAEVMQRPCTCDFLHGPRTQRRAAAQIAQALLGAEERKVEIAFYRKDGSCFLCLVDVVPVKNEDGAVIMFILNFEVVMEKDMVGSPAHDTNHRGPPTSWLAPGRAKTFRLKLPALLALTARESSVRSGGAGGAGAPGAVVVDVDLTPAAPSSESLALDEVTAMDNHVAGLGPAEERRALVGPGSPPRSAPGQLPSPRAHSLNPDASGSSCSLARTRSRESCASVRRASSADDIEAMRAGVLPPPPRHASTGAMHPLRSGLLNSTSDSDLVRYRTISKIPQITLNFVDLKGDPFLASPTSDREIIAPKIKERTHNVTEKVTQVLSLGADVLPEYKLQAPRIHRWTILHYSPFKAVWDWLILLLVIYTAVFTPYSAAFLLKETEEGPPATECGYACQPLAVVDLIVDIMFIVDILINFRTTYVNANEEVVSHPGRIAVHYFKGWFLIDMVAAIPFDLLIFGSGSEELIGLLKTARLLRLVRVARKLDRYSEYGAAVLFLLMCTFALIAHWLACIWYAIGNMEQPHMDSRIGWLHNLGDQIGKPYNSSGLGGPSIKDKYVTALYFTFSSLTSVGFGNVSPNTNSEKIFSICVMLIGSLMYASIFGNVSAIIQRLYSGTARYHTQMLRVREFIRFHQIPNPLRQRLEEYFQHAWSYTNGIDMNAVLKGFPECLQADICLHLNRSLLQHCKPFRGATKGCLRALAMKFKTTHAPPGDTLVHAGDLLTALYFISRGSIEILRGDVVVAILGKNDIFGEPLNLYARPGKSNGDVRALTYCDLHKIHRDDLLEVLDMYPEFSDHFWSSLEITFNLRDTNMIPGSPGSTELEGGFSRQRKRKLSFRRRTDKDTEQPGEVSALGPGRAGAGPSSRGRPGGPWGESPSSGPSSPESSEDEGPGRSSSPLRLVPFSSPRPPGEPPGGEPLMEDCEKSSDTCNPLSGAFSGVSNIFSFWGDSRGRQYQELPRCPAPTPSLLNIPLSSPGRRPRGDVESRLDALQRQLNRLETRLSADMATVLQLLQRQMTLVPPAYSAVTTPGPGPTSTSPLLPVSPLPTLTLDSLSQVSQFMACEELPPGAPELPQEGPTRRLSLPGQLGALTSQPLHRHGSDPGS

Q: How did the “hERG current change (%, negative = inhibition) at 10uM” value turn out when `COC(=O)C1=C(N)Oc2cc(C)n(Cc3cccnc3)c(=O)c2C1c1ccc(OC)c(OC)c1` (centres unmarked) was run?
A: -19%

Q: How did the “hERG current change (%, negative = inhibition) at 10uM” value turn out when `O=C(CSc1nc2c(sc3ccccc32)c(=O)n1CCCN1CCCC1)NCc1ccccc1` was run?
A: -80.8%

Q: For `Cl.NC(=O)C1CCN(C(c2ccccc2F)c2nnnn2Cc2ccco2)CC1` (centres unmarked), which “hERG current change (%, negative = inhibition) at 10uM” value is on record?
A: 11.1%

Q: For `CCOC(=O)C1CCCN(C(=O)COc2ccc(S(=O)(=O)N(CC)c3ccccc3)cc2)C1` (centres unmarked), which “hERG current change (%, negative = inhibition) at 10uM” value is on record?
A: -51.8%

Q: For `O=C(NCc1cccnc1)c1cccc2c1C(=O)N(C1CCCCC1)C2`, which “hERG current change (%, negative = inhibition) at 10uM” value is on record?
A: -15.3%

Q: `COc1ccc(N2CN=C3SCC(=O)N3C2)cc1` was tested. Which “hERG current change (%, negative = inhibition) at 10uM” value did it give?
A: 11.5%

Q: Which “hERG current change (%, negative = inhibition) at 10uM” value does the source give for `Cc1ccc(-c2cc(-c3ccccc3)cc(-c3ccccc3)[n+]2-c2ccc(C(=O)O)cc2)cc1.[O-][Cl+3]([O-])([O-])[O-]` here?
A: 4.17%

Q: Which “hERG current change (%, negative = inhibition) at 10uM” value does the source give for `O=[N+]([O-])c1ccc(Oc2c(F)c(F)nc(N3CCCC3)c2F)cc1` here?
A: -19.7%

Q: With `COc1ccc(-c2cc(C(=O)O)nc3ccc4ccccc4c23)cc1OC` as the molecule, how does the “hERG current change (%, negative = inhibition) at 10uM” value read?
A: 12.6%

Q: `Cc1ccc(NC(=O)CCN2CCOCC2)cc1C` was tested. Which “hERG current change (%, negative = inhibition) at 10uM” value did it give?
A: 14.1%

Q: For `Cc1ccc(-c2nnc(SCC(N)=O)n2C)cc1`, which “hERG current change (%, negative = inhibition) at 10uM” value is on record?
A: -0.685%

Q: With `CCc1ccc(NC(=O)CC2C(=O)NCCN2C(=O)c2ccc(F)cc2)cc1` (centres unmarked) as the molecule, how does the “hERG current change (%, negative = inhibition) at 10uM” value read?
A: -55.4%

Q: Which “hERG current change (%, negative = inhibition) at 10uM” value does the source give for `Cc1ccc2nc(SCC(=O)N3CCC(C)CC3)nc(=O)n2c1` here?
A: -9.74%

Q: With `CC(C)Cc1ccc(CN2CCCC(NC(=O)c3cccc(-n4cnnc4)c3)C2)cc1` (centres unmarked) as the molecule, how does the “hERG current change (%, negative = inhibition) at 10uM” value read?
A: -81%

Q: `O=c1oc2cc(OCc3c(F)c(F)c(F)c(F)c3F)ccc2cc1-c1ccccn1` was tested. Which “hERG current change (%, negative = inhibition) at 10uM” value did it give?
A: 14%

Q: `COc1ccc(N/N=C(\C#N)C(=N)N2CCOCC2)cc1` was tested. Which “hERG current change (%, negative = inhibition) at 10uM” value did it give?
A: 11.4%

Q: How did the “hERG current change (%, negative = inhibition) at 10uM” value turn out when `Cc1ccc(NC(=O)CN2CCC(C(=O)c3ccc(F)cc3)CC2)cc1` was run?
A: -72.5%

Q: With `CCOc1ccc2nc(C)cc(Nc3cccc([N+](=O)[O-])c3)c2c1.Cl` as the molecule, how does the “hERG current change (%, negative = inhibition) at 10uM” value read?
A: -30.4%

Q: With `CCN(CC)CCCNC(=O)c1sc2nc(-c3ccc(F)cc3)cn2c1C` as the molecule, how does the “hERG current change (%, negative = inhibition) at 10uM” value read?
A: -71.1%

Q: For `COc1ccc(C)cc1Nc1nc(N)c2ccccc2n1.Cl`, which “hERG current change (%, negative = inhibition) at 10uM” value is on record?
A: -12.8%

Q: `COc1ccc(OC)c(-n2c(CNC3CCN(Cc4ccccc4)CC3)nc3ccccc3c2=O)c1` was tested. Which “hERG current change (%, negative = inhibition) at 10uM” value did it give?
A: -76.6%

Q: `CC1(C(=O)OCC(=O)Nc2cccc(S(=O)(=O)NC3=NCCCCC3)c2)CC1(Cl)Cl` (centres unmarked) was tested. Which “hERG current change (%, negative = inhibition) at 10uM” value did it give?
A: 10.7%

Q: Which “hERG current change (%, negative = inhibition) at 10uM” value does the source give for `Cc1ccc(C(=O)NCC(=O)NCC(=O)OCC(=O)c2ccc(Br)cc2)cc1` here?
A: 7.3%

Q: For `Cc1cccc(NC(=S)NC2CC3CCCC(C2)N3Cc2cccs2)c1` (centres unmarked), which “hERG current change (%, negative = inhibition) at 10uM” value is on record?
A: -35.9%

Q: `Cl.c1ccc2c(Nc3ccc4c(c3)OCCO4)c3c(nc2c1)CCC3` was tested. Which “hERG current change (%, negative = inhibition) at 10uM” value did it give?
A: -52.3%

Q: How did the “hERG current change (%, negative = inhibition) at 10uM” value turn out when `CC(C)(C)NC(=O)CSC(=Nc1ccccc1F)NC#N` was run?
A: -0.709%

Q: `Cc1ccnc(SCCn2c(N3CCN(C)CC3)nc3c2c(=O)n(C)c(=O)n3C)n1` was tested. Which “hERG current change (%, negative = inhibition) at 10uM” value did it give?
A: 13.6%

Q: With `CCc1cc(=O)oc2c(C)c(O)c(CN3CCCCC3)cc12` as the molecule, how does the “hERG current change (%, negative = inhibition) at 10uM” value read?
A: -0.833%

Q: For `O=C(NN1C(=O)c2ccccc2NC1c1cccnc1)c1ccc([N+](=O)[O-])cc1` (centres unmarked), which “hERG current change (%, negative = inhibition) at 10uM” value is on record?
A: -37.5%

Q: `CCCCOC(=O)c1nc(Cl)c(Cl)c(N)c1Cl` was tested. Which “hERG current change (%, negative = inhibition) at 10uM” value did it give?
A: -0.0656%

Q: With `O=C(NC1CCCCC1)N1CCSC1=Nc1ccccc1` as the molecule, how does the “hERG current change (%, negative = inhibition) at 10uM” value read?
A: -5.04%

Q: Which “hERG current change (%, negative = inhibition) at 10uM” value does the source give for `Cc1cc(C)nc(NS(=O)(=O)c2ccc(NC(=O)CCN3C(=O)c4ccccc4C3=O)cc2)n1` here?
A: 3.74%

Q: Which “hERG current change (%, negative = inhibition) at 10uM” value does the source give for `CC(=O)Nc1ccc(NC(=O)CSc2ccc(-c3cccnc3)nn2)cc1` here?
A: 24.7%

Q: With `CS(=O)(=O)Nc1ccc(C2=NN(C(=O)c3ccco3)C(c3ccco3)C2)cc1` (centres unmarked) as the molecule, how does the “hERG current change (%, negative = inhibition) at 10uM” value read?
A: -72.3%

Q: With `CN(c1ccc(OCC(=O)NCCc2ccccc2)cc1)S(=O)(=O)c1ccc(Cl)cc1` as the molecule, how does the “hERG current change (%, negative = inhibition) at 10uM” value read?
A: 15.2%

Q: With `O=C(CCN1CCN(CCO)CC1)Nc1cccc(Br)c1` as the molecule, how does the “hERG current change (%, negative = inhibition) at 10uM” value read?
A: -19%

Q: For `CC(=O)c1ccc(NC(=O)CN2CCC(C(=O)c3ccc(F)cc3)CC2)cc1`, which “hERG current change (%, negative = inhibition) at 10uM” value is on record?
A: -22.9%

Q: Which “hERG current change (%, negative = inhibition) at 10uM” value does the source give for `O=C(CN1CCC(C(=O)c2ccc(F)cc2)CC1)Nc1ccccc1` here?
A: -29.7%

Q: With `COC(=O)CSc1nc(C2CC2)nc2ccccc12` as the molecule, how does the “hERG current change (%, negative = inhibition) at 10uM” value read?
A: -11.5%

Q: For `O=C(COc1ccccc1Cl)N1CCCC(N2CCN(c3ccc(F)cc3)CC2)C1` (centres unmarked), which “hERG current change (%, negative = inhibition) at 10uM” value is on record?
A: -65.8%

Q: For `O=C1CC2(CCCC2)Oc2ccccc21`, which “hERG current change (%, negative = inhibition) at 10uM” value is on record?
A: 3.39%

Q: With `COc1cc(NC(=O)CN2CCCCCC2)cc(OC)c1` as the molecule, how does the “hERG current change (%, negative = inhibition) at 10uM” value read?
A: 5.28%

Q: How did the “hERG current change (%, negative = inhibition) at 10uM” value turn out when `C=CCNCCCCOc1c(Cl)cc(C)cc1Br.O=C(O)C(=O)O` was run?
A: -31.7%

Q: Which “hERG current change (%, negative = inhibition) at 10uM” value does the source give for `O=C1C2C3C=CC(C3)C2C(=O)N1c1cccc2ccccc12` (centres unmarked) here?
A: 18.7%

Q: How did the “hERG current change (%, negative = inhibition) at 10uM” value turn out when `COc1ccc([N+](=O)[O-])cc1N(CC(=O)O)S(C)(=O)=O` was run?
A: 13.7%

Q: `Cc1ccc([N+](=O)[O-])cc1NC(=O)c1cccs1` was tested. Which “hERG current change (%, negative = inhibition) at 10uM” value did it give?
A: 18.4%

Q: Which “hERG current change (%, negative = inhibition) at 10uM” value does the source give for `CCn1c(-c2ccc(Cl)cc2)n[nH]c1=S` here?
A: 13.2%

Q: With `NC(=S)/N=C/c1c(O)[nH]c(=O)[nH]c1=O` as the molecule, how does the “hERG current change (%, negative = inhibition) at 10uM” value read?
A: 12.5%

Q: How did the “hERG current change (%, negative = inhibition) at 10uM” value turn out when `CC(C)Oc1cccc(C(=O)C2CCCN(C(=O)c3ccc4c(c3)OCO4)C2)c1` (centres unmarked) was run?
A: -26.9%

Q: How did the “hERG current change (%, negative = inhibition) at 10uM” value turn out when `CSC1=NCCN1C(=O)COc1ccccc1` was run?
A: 11.3%

Q: With `COc1ccccc1NC(=O)c1ccc(-c2ccccc2[N+](=O)[O-])o1` as the molecule, how does the “hERG current change (%, negative = inhibition) at 10uM” value read?
A: 26.7%

Q: `CCCCc1cc(=O)oc2cc(C)cc(OCC(=O)NCc3cccnc3)c12` was tested. Which “hERG current change (%, negative = inhibition) at 10uM” value did it give?
A: -54.1%

Q: With `COc1ccc(OC)c(C2=Nn3c(nnc3-c3cc(C)[nH]n3)SC2)c1` as the molecule, how does the “hERG current change (%, negative = inhibition) at 10uM” value read?
A: -19.7%

Q: Which “hERG current change (%, negative = inhibition) at 10uM” value does the source give for `CCn1c(SCC(=O)Nc2nc(C)c(C)s2)nnc1-c1ccco1` here?
A: -68.8%

Q: `Cc1ccc(/C=N/NS(=O)(=O)c2ccc([N+](=O)[O-])cc2)o1` was tested. Which “hERG current change (%, negative = inhibition) at 10uM” value did it give?
A: 26.4%

Q: For `CCN(CC)c1ccc(CNc2ccc(Br)cn2)cc1`, which “hERG current change (%, negative = inhibition) at 10uM” value is on record?
A: 13.1%

Q: How did the “hERG current change (%, negative = inhibition) at 10uM” value turn out when `Cc1ccc(NC(=O)CCCn2nc(C)c3c(C)n(-c4ccccc4)nc3c2=O)cc1C` was run?
A: 24.6%

Q: `O=C(O)C1CCCN(S(=O)(=O)c2ccc(F)cc2)C1` (centres unmarked) was tested. Which “hERG current change (%, negative = inhibition) at 10uM” value did it give?
A: 20.4%

Q: `Cc1cccc(-n2c3nc(=O)[nH]c(=O)c-3cc3cc([N+](=O)[O-])ccc32)c1` was tested. Which “hERG current change (%, negative = inhibition) at 10uM” value did it give?
A: -35.1%

Q: Which “hERG current change (%, negative = inhibition) at 10uM” value does the source give for `O=S(=O)(NCCc1ccncc1)c1ccc(F)cc1` here?
A: 12%

Q: `CCCC(c1nnnn1CS(=O)(=O)c1ccc(C)cc1)N1CCN(C2CCCC2)CC1.Cl` (centres unmarked) was tested. Which “hERG current change (%, negative = inhibition) at 10uM” value did it give?
A: -37.5%

Q: With `COc1ccc(C(CNC(=O)COc2ccc(Br)cc2F)N2CCCC2)cc1` (centres unmarked) as the molecule, how does the “hERG current change (%, negative = inhibition) at 10uM” value read?
A: -78.6%
